From PubChem BioAssay AID1159580 (chemical genetic matrix, 2015)
Hit rate of the full screen: of about 5,500 compounds, about 2,000 (36%) were called active. Not shown: some 18% with an inconclusive outcome. This is one part of the list. A number with no mark means an inactive call. Rule as the data show it: active = normalized growth mostly below about 0.91 (no sharp cut-off); inconclusive = no clear call, values can overlap the other calls; inactive = mostly above about 0.92.

Assay: chemical genetic growth profiling, strain panel (AID 1159580);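 also: tested at 20 µM; growth read once vehicle control cultures reached saturation at 30 °C; 1 = growth at the plate median or of vehicle wells; lower values mean less growth of the strain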
Conditions: S. cerevisiae deletion strains, growth OD

O=c1c(O)c(-c2ccc(O)c(O)c2)oc2c(O[C@@H]3O[C@H](CO)[C@H](O)[C@@H](O)[C@H]3O)c(O)cc(O)c12
normalized growth (locus YAL021C, strain ccr4, hits give low values): 1.01 | normalized growth (locus YAL026C, strain drs2, hits give low values): 1.03 | normalized growth (locus YAL030W, strain snc1, hits give low values): 1.01 | normalized growth (locus YBL061C, strain skt5, hits give low values): 1.01 | normalized growth (locus YBR009C, strain hhf1, hits give low values): 1.02 | normalized growth (locus YBR023C, strain chs3, hits give low values): 1.03 | normalized growth (locus YBR171W, strain sec66, hits give low values): 1.02 | normalized growth (locus YBR231C, strain swc5, hits give low values): 1.01 | normalized growth (locus YBR279W, strain paf1, hits give low values): 1.01 | normalized growth (locus YCL011C, strain gbp2, hits give low values): 1.03 | normalized growth (locus YCL016C, strain dcc1, hits give low values): 1.02 | normalized growth (locus YCL061C, strain MRC1, hits give low values): 1 | normalized growth (locus YCL069W, strain vba3, hits give low values): 1.03 | normalized growth (locus YCR088W, strain abp1, hits give low values): 1 | normalized growth (locus YDL005C, strain med2, hits give low values): 1 | normalized growth (locus YDL040C, strain nat1, hits give low values): 1.01 | normalized growth (locus YDR001C, strain nth1, hits give low values): 1.02 | normalized growth (locus YDR069C, strain doa4, hits give low values): 1.03 | normalized growth (locus YDR137W, strain rgp1, hits give low values): 0.988 | normalized growth (locus YDR159W, strain sac3, hits give low values): 0.997 | normalized growth (locus YDR195W, strain ref2): 0.965 | normalized growth (locus YDR297W, strain sur2, hits give low values): 1.03 | normalized growth (locus YDR334W, strain swr1, hits give low values): 1.02 | normalized growth (locus YDR335W, strain msn5, hits give low values): 1.02 | normalized growth (locus YDR392W, strain spt3, hits give low values): 0.978 | normalized growth (locus YEL003W, strain gim4, hits give low values): 1.02 | normalized growth (locus YEL037C, strain rad23, hits give low values): 1.01 | normalized growth (locus YEL061C, strain CIN8 (second series), hits give low values): 1.03 | normalized growth (locus YER015W, strain faa2, hits give low values): 1 | normalized growth (locus YER016W, strain bim1, hits give low values): 1.01 | normalized growth (locus YER111C, strain swi4, hits give low values): 1.01 | normalized growth (locus YER155C, strain BEM2 (second series), hits give low values): 1.04 | normalized growth (locus YFR010W, strain ubp6, hits give low values): 1.01 | normalized growth (locus YGL167C, strain pmr1, hits give low values): 1.02 | normalized growth (locus YGL173C, strain kem1, hits give low values): 1.02 | normalized growth (locus YGL227W, strain vid30, hits give low values): 0.999 | normalized growth (locus YGL240W, strain doc1, hits give low values): 1.01 | normalized growth (locus YGL253W, strain hxk2, hits give low values): 1.02 | normalized growth (locus YHR013C, strain ard1, hits give low values): 1.02 | normalized growth (locus YHR027C, strain rpn1, hits give low values): 0.998 | normalized growth (locus YHR030C, strain SLT2, hits give low values): 0.895 | normalized growth (locus YHR079C, strain IRE1, hits give low values): 0.886 | normalized growth (locus YHR142W, strain chs7, hits give low values): 1.04 | normalized growth (locus YJL092W, strain hpr5, hits give low values): 1.01 | normalized growth (locus YJL095W, strain BCK1 (second series), hits give low values): 1.01 | normalized growth (locus YJL095W, strain BCK1, hits give low values): 0.895 | normalized growth (locus YJL115W, strain asf1, hits give low values): 1 | normalized growth (locus YJL129C, strain trk1, hits give low values): 1 | normalized growth (locus YJL154C, strain vps35, hits give low values): 1.02 | normalized growth (locus YJL164C, strain tpk1, hits give low values): 1.03 | normalized growth (locus YJL166W, strain qcr8, hits give low values): 1.04 | normalized growth (locus YJL187C, strain SWE1, hits give low values): 1.03 | normalized growth (locus YJR066W, strain TOR1, hits give low values): 0.914 | normalized growth (locus YKL160W, strain elf1, hits give low values): 1 | normalized growth (locus YKR026C, strain gcn3, hits give low values): 1.01 | normalized growth (locus YKR091W, strain srl3, hits give low values): 1.02 | normalized growth (locus YLL001W, strain dnm1, hits give low values): 0.989 | normalized growth (locus YLL026W, hits give low values): 1.01 | normalized growth (locus YLL041C, strain sdh2, hits give low values): 1.02 | normalized growth (locus YLR027C, strain aat2, hits give low values): 1.03 | normalized growth (locus YLR113W, strain HOG1, hits give low values): 0.834 (active) | normalized growth (locus YLR221C, strain rsa3, hits give low values): 1 | normalized growth (locus YLR258W, strain gsy2, hits give low values): 1.01 | normalized growth (locus YLR262C, strain YPT6 (second series), hits give low values): 1.06 | normalized growth (locus YLR320W, strain mms22, hits give low values): 1.01 | normalized growth (locus YLR342W, strain FKS1, hits give low values): 1.02 | normalized growth (locus YLR357W, strain rsc2, hits give low values): 0.988 | normalized growth (locus YLR370C, strain arc18, hits give low values): 1.02 | normalized growth (locus YLR384C, strain iki3, hits give low values): 1 | normalized growth (locus YML120C, strain ndi1, hits give low values): 1.01 | normalized growth (locus YMR058W, strain fet3, hits give low values): 1.01 | normalized growth (locus YMR125W, strain sto1, hits give low values): 1 | normalized growth (locus YMR129W, hits give low values): 1.01 | normalized growth (locus YMR205C, strain PFK2, hits give low values): 1.02 | normalized growth (locus YMR231W, strain pep5, hits give low values): 1 | normalized growth (locus YNL071W, strain lat1, hits give low values): 1.03 | normalized growth (locus YNL183C, strain NPR1, hits give low values): 0.913 | normalized growth (locus YNL209W, strain ssb2, hits give low values): 1.02 | normalized growth (locus YNL248C, strain rpa49, hits give low values): 0.988 | normalized growth (locus YNL322C, strain KRE1 (second series), hits give low values): 1 | normalized growth (locus YNR049C, strain mso1, hits give low values): 1.02 | normalized growth (locus YOR001W, strain rrp6, hits give low values): 1.01 | normalized growth (locus YOR070C, strain gyp1, hits give low values): 1.01 | normalized growth (locus YOR080W, strain dia2, hits give low values): 1.01 | normalized growth (locus YOR083W, strain WHI5, hits give low values): 1.03 | normalized growth (locus YOR106W, strain vam3, hits give low values): 1.01 | normalized growth (locus YOR231W, strain MKK1, hits give low values): 0.91 | normalized growth (locus YOR265W, strain rbl2, hits give low values): 1.04 | normalized growth (locus YOR270C, strain vph1, hits give low values): 1.11 | normalized growth (locus YOR290C, strain snf2, hits give low values): 1.03 | normalized growth (locus YPL051W, strain arl3, hits give low values): 1.01 | normalized growth (locus YPL078C, strain atp4, hits give low values): 1.01 | normalized growth (locus YPL106C, strain sse1, hits give low values): 0.971 | normalized growth (locus YPL240C, strain hsp82, hits give low values): 1.02 | normalized growth (locus YPL256C, strain CLN2, hits give low values): 0.868
